PubChem BioAssay AID1159580 (chemical genetic matrix, 2015)
Among all 5,500 compounds or so, about 2,000 (36%) were called active. Roughly 18% stayed inconclusive and do not appear here. Cut-off read from the data, not from the text of the source: active = normalized growth mostly below about 0.91 (no sharp cut-off); inconclusive = no clear call, values can overlap the other calls; inactive = mostly above about 0.92. This is one part of the list.

Experiment: chemical genetic growth profiling, strain panel (AID 1159580);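 note: tested at 20 µM; growth read once vehicle control cultures reached saturation at 30 °C; 1 = growth at the plate median or of vehicle wells; lower values mean less growth of the strain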
Details: growth OD

Measured: normalized growth

COc1ccc2c(c1)CCC(c1ccccc1)=C2c1ccc(OCCN2CCCC2)cc1
active: S. cerevisiae deletion strains, locus YBR021W, strain FUR4, stronger effect = lower value 0.239 | S. cerevisiae deletion strains, locus YCL029C, strain bik1, stronger effect = lower value 0.549 | S. cerevisiae deletion strains, locus YDL035C, strain GPR1, stronger effect = lower value 0.638 | S. cerevisiae deletion strains, locus YDL074C, strain BRE1, stronger effect = lower value 0.511 | S. cerevisiae deletion strains, locus YDL101C, strain DUN1, stronger effect = lower value 0.329 | S. cerevisiae deletion strains, locus YDL134C, strain PPH21, stronger effect = lower value 0.407 | S. cerevisiae deletion strains, locus YDL192W, strain arf1, stronger effect = lower value 0.095 | S. cerevisiae deletion strains, locus YDR101C, strain arx1, stronger effect = lower value 0.675 | S. cerevisiae deletion strains, locus YDR162C, strain NBP2, stronger effect = lower value 0.174 | S. cerevisiae deletion strains, locus YDR318W, strain mcm21, stronger effect = lower value 0.382 | S. cerevisiae deletion strains, locus YDR388W, stronger effect = lower value 0.181 | S. cerevisiae deletion strains, locus YDR502C, strain sam2, stronger effect = lower value 0.405 | S. cerevisiae deletion strains, locus YER110C, stronger effect = lower value 0.863 | S. cerevisiae deletion strains, locus YER167W, strain BCK2, stronger effect = lower value 0.85 | S. cerevisiae deletion strains, locus YGL086W, strain mad1, stronger effect = lower value 0.28 | S. cerevisiae deletion strains, locus YGL248W, strain PDE1, stronger effect = lower value 0.465 | S. cerevisiae deletion strains, locus YGR135W, strain pre9, stronger effect = lower value 0.408 | S. cerevisiae deletion strains, locus YGR252W, strain gcn5, stronger effect = lower value 0.251 | S. cerevisiae deletion strains, locus YHR079C, strain IRE1 (second series), stronger effect = lower value 0.617 | S. cerevisiae deletion strains, locus YHR094C, strain hxt1, stronger effect = lower value 0.714 | S. cerevisiae deletion strains, locus YHR129C, strain ARP1, stronger effect = lower value 0.674 | S. cerevisiae deletion strains, locus YHR200W, strain rpn10, stronger effect = lower value 0.706 | S. cerevisiae deletion strains, locus YIL066C, strain RNR3, stronger effect = lower value 0.553 | S. cerevisiae deletion strains, locus YIL073C, strain SPO22, stronger effect = lower value 0.3 | S. cerevisiae deletion strains, locus YIR030C, strain dcg1, stronger effect = lower value 0.513 | S. cerevisiae deletion strains, locus YJL095W, strain BCK1, stronger effect = lower value 0.138 | S. cerevisiae deletion strains, locus YJL168C, strain set2, stronger effect = lower value 0.409 | S. cerevisiae deletion strains, locus YJL187C, strain SWE1 (second series), stronger effect = lower value 0.367 | S. cerevisiae deletion strains, locus YJR075W, strain HOC1, stronger effect = lower value 0.593 | S. cerevisiae deletion strains, locus YKL190W, strain CNB1, stronger effect = lower value 0.524 | S. cerevisiae deletion strains, locus YKR001C, strain vps1, stronger effect = lower value 0.0705 | S. cerevisiae deletion strains, locus YLR039C, strain RIC1, stronger effect = lower value 1.37 [resistant] | S. cerevisiae deletion strains, locus YLR058C, strain SHM2, stronger effect = lower value 0.446 | S. cerevisiae deletion strains, locus YLR102C, strain apc9, stronger effect = lower value 0.683 | S. cerevisiae deletion strains, locus YLR268W, strain sec22, stronger effect = lower value 0.415 | S. cerevisiae deletion strains, locus YLR342W, strain FKS1 (second series), stronger effect = lower value 0.348 | S. cerevisiae deletion strains, locus YLR371W, strain rom2, stronger effect = lower value 0.355 | S. cerevisiae deletion strains, locus YLR418C, strain cdc73, stronger effect = lower value 0.295 | S. cerevisiae deletion strains, locus YML016C, strain PPZ1, stronger effect = lower value 0.491 | S. cerevisiae deletion strains, locus YML032C, strain rad52, stronger effect = lower value 0.492 | S. cerevisiae deletion strains, locus YML124C, strain tub3, stronger effect = lower value 0.672 | S. cerevisiae deletion strains, locus YMR223W, strain ubp8, stronger effect = lower value 0.478 | S. cerevisiae deletion strains, locus YNL067W, strain RPL9B, stronger effect = lower value 0.825 | S. cerevisiae deletion strains, locus YNL233W, strain BNI4, stronger effect = lower value 0.423 | S. cerevisiae deletion strains, locus YNL307C, strain MCK1, stronger effect = lower value 0.258 | S. cerevisiae deletion strains, locus YNL322C, strain KRE1, stronger effect = lower value 0.796 | S. cerevisiae deletion strains, locus YNR052C, strain pop2, stronger effect = lower value 0.136 | S. cerevisiae deletion strains, locus YOL006C, strain TOP1, stronger effect = lower value 0.323 | S. cerevisiae deletion strains, locus YOL012C, strain htz1 0.17 | S. cerevisiae deletion strains, locus YOL147C, strain pex11, stronger effect = lower value 0.445 | S. cerevisiae deletion strains, locus YOR061W, strain CKA2, stronger effect = lower value 0.206 | S. cerevisiae deletion strains, locus YOR069W, strain VPS5, stronger effect = lower value 0.859 | S. cerevisiae deletion strains, locus YOR136W, strain idh2, stronger effect = lower value 0.734 | S. cerevisiae deletion strains, locus YOR144C, strain elg1, stronger effect = lower value 0.813 | S. cerevisiae deletion strains, locus YOR184W, strain ser1, stronger effect = lower value 0.522 | S. cerevisiae deletion strains, locus YOR316C, strain cot1, stronger effect = lower value 0.794 | S. cerevisiae deletion strains, locus YPR119W, strain clb2, stronger effect = lower value 0.774 | S. cerevisiae deletion strains, locus YPR163C, strain tif3, stronger effect = lower value 0.0746 | S. cerevisiae deletion strains, locus YPR167C, strain met16, stronger effect = lower value 0.633 | S. cerevisiae deletion strains, strain wtn01, stronger effect = lower value 0.274 | S. cerevisiae strains, strain wild type, stronger effect = lower value 0.358
inactive: S. cerevisiae deletion strains, locus YBR229C, strain ROT2, stronger effect = lower value 0.946 | S. cerevisiae deletion strains, locus YDL185W, strain tfp1, stronger effect = lower value 0.972 | S. cerevisiae deletion strains, locus YER155C, strain BEM2, stronger effect = lower value 0.961 | S. cerevisiae deletion strains, locus YGL078C, strain dbp3, stronger effect = lower value 0.973 | S. cerevisiae deletion strains, locus YGR078C, strain PAC10, stronger effect = lower value 0.852 | S. cerevisiae deletion strains, locus YIL125W, strain kgd1, stronger effect = lower value 0.987 | S. cerevisiae deletion strains, locus YJL134W, strain LCB3, stronger effect = lower value 1.01 | S. cerevisiae deletion strains, locus YKL009W, strain mrt4, stronger effect = lower value 0.925 | S. cerevisiae deletion strains, locus YKL068W, stronger effect = lower value 0.994 | S. cerevisiae deletion strains, locus YKL085W, strain MDH1 (second series), stronger effect = lower value 0.976 | S. cerevisiae deletion strains, locus YKL085W, strain MDH1, stronger effect = lower value 0.976 | S. cerevisiae deletion strains, locus YLR262C, strain YPT6, stronger effect = lower value 1.16 | S. cerevisiae deletion strains, locus YMR078C, strain ctf18, stronger effect = lower value 0.979 | S. cerevisiae deletion strains, locus YMR307W, strain GAS1, stronger effect = lower value 0.764 | S. cerevisiae deletion strains, locus YNL250W, strain rad50, stronger effect = lower value 0.953 | S. cerevisiae deletion strains, locus YNL271C, strain bni1, stronger effect = lower value 0.992 | S. cerevisiae deletion strains, locus YNL298W, strain CLA4, stronger effect = lower value 0.957 | S. cerevisiae deletion strains, locus YPR141C, strain kar3, stronger effect = lower value 0.977
